Source: PubChem
GRIN3A LBD mod: modulators (binders) of human NR3A ligand-binding domain; NR3A LBD differential scanning fluorimetry, Tm shift; 0% = protein alone, 100% = glycine-bound protein; Tm shift relative to glycine control, % at 25 µM; hit rate 2.5% among 340,000;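 active = melting temperature shift of at least 10% of the positive control shift, at one fixed dose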
SKN-1 block: C. elegans SKN-1 inhibition. C. elegans VP596 Pgst-4::GFP/RFP ratio, acrylamide-induced, 24 h. inhibition, % at 21.8 µM. hit rate 0.49% among 360,000. AID 624304;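 active = interference check ratio from 0.5 to 1.5 plus GFP to RFP signal ratio inhibition reaching or exceeding a fixed threshold, cut at about 30% in these data, passing the limit was not always enough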
esBAF inh: SWI/SNF esBAF complex inhibition; AID 602393; mouse ES cells, Bmi1-luciferase knock-in reporter, 24 h; 100% = twice the neutral-well signal; hit rate 2% among 350,000; reporter increase, % at 12.5 µM; in the data active = activation above about 40%; inconclusive = no clear call, values can overlap the other calls;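 also: 0% = median of the plate's neutral control wells and 100% = double that signal; a rise in the Bmi1 reporter signal indicates esBAF inhibition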
Vif imaging: inhibitors of HIV Vif | AID 602346 | hit rate 0.35% among 340,000 | inhibition, % at 7.49 µM | HEK293T cells, Vif self-association by quenched fluorescence, imaging, 24 h; in the data active = inhibition above about 50%, passing the limit was not always enough; inconclusive = no clear call, values can overlap the other calls; inactive = below about 31%
NadD inh: NadD (S. aureus) enzyme inhibition; hit rate 0.78% among 360,000; AID 602399; inhibition, % at 20 µM; purified NadD enzyme, colorimetric absorbance read-out; in the data active = inhibition above about 26%
SMARCA2 act: increases SMARCA2 function in MMTV reporter cells; MG213 cells, MMTV-luciferase reporter, dexamethasone, overnight; AID 652017; activation, % at 9.1 µM; hit rate 1% among 370,000; in the data active = activation above about 7.8%;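 also: 0% = vehicle wells and 100% = reference activator wells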
* marks the source's active call; other numbers are inactive results; ? = inconclusive; nt = not tested or not shown. An excerpt weighted towards active compounds, which were near 5.2% of everything screened.

SMILES	GRIN3A LBD mod	SKN-1 block	esBAF inh	Vif imaging	NadD inh	SMARCA2 act
COc1cccc(-c2ccc3c(c2)[C@H]2[C@H](CCN2C(=O)c2ccc(F)cc2)[C@H](CO)N3)c1	nt	nt	4	nt	nt	nt
O=C(Nc1ccc2ccccc2n1)c1ccccc1	-1	25	1	-7	-1	5
O=c1oc(-c2cc3ccccc3o2)nc2sc3c(c12)CCCC3	-3	7	53*	nt	0	1
CNC(=O)C[C@H]1CC[C@@H]2[C@H](COC[C@@H](O)CN2Cc2ccc(C(F)(F)F)cc2)O1	nt	nt	-5	nt	nt	nt
Cc1ccc(C2CN=NC23CCc2ccccc2C3=O)cc1 (stereo not given)	-2	8	48*	5	2	-2
C#CCOCCOCCOCCNc1nc(N2CCN(C(=O)[C@H](Cc3ccc(O)cc3)n3cc([C@@H](N)C(C)CC)nn3)CC2)nc(N2CCN(C(=O)[C@H](Cc3cc4ccccc4[nH]3)n3cc([C@@H](N)C(C)CC)nn3)CC2)n1 (stereo not given in full)	-3	5	20	1	34*	nt
Cc1cc(C)c2cc(C(=O)Nc3ccccc3)[nH]c2c1	1	7	60*	-15	0	0
CC(O)c1cccc(NC(=O)CCCc2ccccc2)c1 (stereo not given)	1	16	8	19	-5	4
NS(=O)(=O)c1ccc(NC(CNS(=O)(=O)c2ccccc2)c2ccccc2)cc1 (stereo not given)	-7	1	nt	3	-6	-3
COc1ccccc1C(=O)Nc1ccc2oc(-c3ccc(F)cc3)nc2c1	14*	-19	38	0	-10	1
O=C(CNc1ccccc1)N/N=C/c1ccc2c(c1)OCCO2	16*	-4	nt	0	-3	2
CC(=O)Nc1ccc(Nc2cc(C)nc3c(-c4ccccc4)cnn23)cc1	33*	2	-82	-19	6	-6
COc1cc(OC)c(OC)cc1CN(C)C(c1ccccc1)c1nnnn1-c1ccccc1C (stereo not given)	-1	-10	nt	-3	-4	0
O=C(C[C@@H]1CC[C@@H]2[C@H](COC[C@@H](O)CN2Cc2cc(F)cc(F)c2)O1)NC1CCC1	nt	nt	2	nt	nt	nt
CCOc1ccc(N=C2Sc3nc4ccc(C)cc4cc3CN2CCOC)cc1	-1	-7	54*	2	9	-3
CN(C)CC(=O)Nc1ccc2c(c1)[C@@H]1C[C@@H](CC(=O)NCc3cccc(F)c3)O[C@@H](CO)[C@@H]1O2	nt	nt	1	nt	nt	nt
N#CCCN1CCN(C(=S)c2ccc(-c3cccc(Cl)c3)o2)CC1	-15	9	78*	-7	7	5
N#Cc1c(SCC(=O)Nc2cccc(C(F)(F)F)c2)sc2c(O)cc(=O)[nH]c12	10*	-3	-4	-7	13	-3
O=C(c1ccccn1)N1CC[C@@H]2[C@H]1c1cc(-c3ccc(F)cc3)ccc1N[C@@H]2CO	nt	nt	47*	nt	nt	nt
Cc1ccc(C(=O)COC(=O)c2cc(=O)[nH]c3ccccc23)cc1C	1	-3	88*	66*	1	-3
CCOc1ccc(N=c2scc(-c3ccccc3)n2CCO)cc1	0	14	45*	-10	-4	-3
CCCN1C[C@H](C)[C@H](OC)CN(C)C(=O)c2ccc(NC(=O)c3ccc(F)cc3)cc2OC[C@@H]1C	nt	nt	-7	nt	nt	nt
CCN1CCc2nc(SCC(=O)Nc3ccc(OC)cc3)c(C#N)cc2C1	-1	-7	11	nt	2	-1
COc1ccccc1N=Nc1[nH]c2ccc(C)cc2c1O	-1	10	nt	-3	3	7.9*
C[C@H](CO)N1C[C@H](C)[C@@H](CN(C)S(=O)(=O)c2ccsc2)OCc2ccccc2-c2c(n(C)c3ccccc23)C1=O	nt	nt	-4	nt	nt	nt
SMILES	GRIN3A LBD mod	SKN-1 block	esBAF inh	Vif imaging	NadD inh	SMARCA2 act
Cn1cc(C(=O)N/N=C/c2ccc([N+](=O)[O-])cc2)c2ccccc21	28*	6	-2	nt	1	-2
NC(=O)c1nsc(C(=O)N(Cc2cccnc2)C(C(=O)NCc2ccc(F)cc2)c2ccc(O)cc2)c1N (stereo not given)	-1	5	5	51*	-1	-2
CCOC(=O)/C=C(/C)N1N=C(c2ccc(OC)cc2)CC1c1cccc([N+](=O)[O-])c1 (stereo not given)	6	3	55*	1	0	-1
CCCC(=NCc1ccccc1)C1=C(O)C(C(=O)OC)C(C)(C)CC1=O (stereo not given)	1	9	4	-3	-5	2
Oc1ccccc1-c1cc(-c2cccc(F)c2)n[nH]1	8	-1	45*	-6	-3	3
COC(=O)N1CCc2c(sc(NC(=O)C3COc4ccccc4O3)c2C(N)=O)C1 (stereo not given)	2	-3	50*	-6	2	4
CCCc1ccc(-c2cc(C(=O)NCCc3ccc(S(N)(=O)=O)cc3)c3ccccc3n2)cc1	12*	-6	32	-10	27	3
Nc1nonc1-n1nnc(C(=O)N/N=C/c2ccc(OCc3ccccc3)cc2)c1COc1ccc(F)cc1	19*	13	15	1	24	-1
Cc1ccc(-c2cc(N)n(-c3ccc(C)cc3)n2)cc1	-10	21	47*	-12	11	4
CC(C)NC(=O)Nc1ccc2c(c1)C(=O)N([C@@H](C)CO)C[C@H](C)[C@@H](CN(C)CC1CCCCC1)OCCCC[C@H](C)O2	nt	nt	-4	nt	nt	nt
COc1ccc(-c2cn(CC[C@@H]3CC[C@H](NS(=O)(=O)c4ccccc4C)[C@H](CO)O3)nn2)cc1	nt	nt	1	nt	nt	nt
CN(C)C(=O)C[C@@H]1CC[C@H]2[C@H](COc3ccc(NC(=O)NCc4ccccc4)cc3C(=O)N2C)O1	nt	nt	-7	nt	nt	nt
O=C(Nc1ccc(Cl)cc1)N[C@@H]1CC[C@@H](CCn2cc(-c3ccccc3F)nn2)O[C@H]1CO	nt	nt	18	nt	nt	nt
Cc1ccc(C(=O)NCCn2cc(SCC(=O)Nc3cc(C)on3)c3ccccc32)cc1	2	-4	58*	nt	1	0
CS(=O)(=O)N(Cc1ccc(C(=O)NN=C2CCCCCC2)cc1)c1ccccc1	13*	-4	-9	-2	2	-3
Cc1sc(NC(=O)c2ccco2)c(C(c2cccnc2)N2CCCC2)c1C (stereo not given)	-2	30*	24	-24	-4	0
CCCCOCCCNC(=O)Cc1cccs1	11*	9	-2	-2	0	1
Fc1ccc(Cc2nnc(-c3cccs3)o2)cc1	0	7	?	-4	0	1
CCc1noc(C)c1C(=O)NNC(=O)c1ccc(N(CC)CC)cc1	-1	-3	1	60*	2	3
CCn1nnc(-c2ccccc2NS(=O)(=O)c2ccc(C(=O)OC)cc2)n1	12*	13	2	-3	-4	-2
C[C@@H]1CN([C@H](C)CO)C(=O)c2cc(NS(=O)(=O)c3cn(C)cn3)ccc2O[C@H]1CN(C)Cc1ccc(Cl)c(Cl)c1	nt	nt	-2	nt	nt	nt
O=C(O)c1c2c(nc3ccccc13)/C(=C/c1ccc(O)cc1)CC2	-2	7	nt	6	0	0
COc1cc(NC(=O)c2ccccc2Cl)ccc1NC(=O)c1ccco1	-1	33	51*	-25	3	5
